# Over roughly 39,000 sequences, “fluorescence intensity (a.u.)” has its median near 4,300; the highest 2% begin near 39,000. Many of the other results were omitted from the sample, so the highest values are more common in it than they were.
# Target: T1, OsSMF1 (Oryza sativa, UniProt Q6ZLB0 1-436)
# T1 sequence: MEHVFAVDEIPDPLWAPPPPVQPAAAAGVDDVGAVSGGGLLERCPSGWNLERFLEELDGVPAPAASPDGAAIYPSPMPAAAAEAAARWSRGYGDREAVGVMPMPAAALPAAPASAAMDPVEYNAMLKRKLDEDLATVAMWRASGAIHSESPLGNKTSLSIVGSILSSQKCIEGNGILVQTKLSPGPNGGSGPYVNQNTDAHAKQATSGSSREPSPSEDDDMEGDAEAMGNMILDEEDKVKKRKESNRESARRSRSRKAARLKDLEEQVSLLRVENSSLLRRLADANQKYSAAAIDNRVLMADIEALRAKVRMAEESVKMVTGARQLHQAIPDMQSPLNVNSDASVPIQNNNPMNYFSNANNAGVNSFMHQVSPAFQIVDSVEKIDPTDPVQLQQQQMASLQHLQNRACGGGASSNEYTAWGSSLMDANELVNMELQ
# Assay: protein-binding microarray (RPBM); PBS, 2% BSA, 51.3 ng/ul salmon testes DNA, 50 uM zinc acetate, 200 nM TF, 25 C, 1 h; high values mean tight binding
# Conditions: protein: recombinant; tags: N-terminal polyhistidine and DsRed monomer fusion (pET32a); chain copies: 2; label: CyDye5-dUTP incorporated in the synthesized complementary strand; 3' TTTTT single-stranded linker to array surface; dsDNA, one strand shown
# How it was run: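 In PBS with 2% BSA, salmon testes DNA and 50 µM zinc acetate, 200 nM protein was incubated on a custom Agilent array at 25 °C for 1 h and then washed off. The array had been made double-stranded by primer extension with Cy5-dUTP and blocked with 2% BSA. The proteins were transcription factors fused N-terminally to polyhistidine and DsRed, expressed in E. coli BL21-CodonPlus and purified on Ni–NTA. The binding signal is per-feature fluorescence intensity (arbitrary units) from an Axon 4000B scanner.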
row,Sequence,binding signal
1,ATTGCGCAGGCGCAGCAATATTGAATGGCCCAAATGCTAGCGGAGTCACCTAGTGCAG,23800 fluorescence intensity (a.u.)
2,CCAATATATAATTGCCACGTCATCGCCGCGTCAATGCCACCGGAGTCACCTAGTGCAG,28100 fluorescence intensity (a.u.)
3,TAAGATCACCTATAGATATATCATTCCAAGTCATAGATTGCGGAGTCACCTAGTGCAG,6060 fluorescence intensity (a.u.)
4,AGAGGAAGAGGAAGAAGAGGTCATTCCGCCACGTCCCGGACGGAGTCACCTAGTGCAG,7090 fluorescence intensity (a.u.)
5,ACTAAACAGATTTTCTTTAAAGTTTATGCAGAAAAGTTTCCGGAGTCACCTAGTGCAG,5060 fluorescence intensity (a.u.)
6,AAAACAAATATAGAGGAGACAGCTCATTTTATTTCCTTGACGGAGTCACCTAGTGCAG,3340 fluorescence intensity (a.u.)
7,TGGGAGTGCGTGGTGTGCGTGGCGTCGGTTCTTGCGGAGGCGGAGTCACCTAGTGCAG,5410 fluorescence intensity (a.u.)
8,CCACACACTTATGAACACGAGTACAGCCGATGCCCTATAACGGAGTCACCTAGTGCAG,3390 fluorescence intensity (a.u.)
9,GCTATAATATATTGCAGCAGCAGCAGCAGTGGTGGTGGTGCGGAGTCACCTAGTGCAG,3360 fluorescence intensity (a.u.)
10,CATGGTGCGGGCCAGCTCAGCTGTGCACGTGGCATGCCACCGGAGTCACCTAGTGCAG,17200 fluorescence intensity (a.u.)
11,TAGTACCAAAGTATTTGTGTGTCACTATGATGTCCTGCCTCGGAGTCACCTAGTGCAG,6010 fluorescence intensity (a.u.)
12,ACCGGCTCACTTATGCGCGCGCGGCGCTGAGGTGGCCGCACGGAGTCACCTAGTGCAG,5200 fluorescence intensity (a.u.)
13,CACACATTCGCACCGCCGACGCCGAACAGAACAACAACAACGGAGTCACCTAGTGCAG,64700 fluorescence intensity (a.u.)
14,ATATGGCATACATGAGAATTTAGAGAATTTACCATCAAATCGGAGTCACCTAGTGCAG,45500 fluorescence intensity (a.u.)
15,ACCGATGCCATCATCCACGTCATCGTCCACGTGTCACCCACGGAGTCACCTAGTGCAG,45100 fluorescence intensity (a.u.)
16,GTCGTGTCGGCTGCCGATTACACTATCGGCAGTGCAGCCGCGGAGTCACCTAGTGCAG,4270 fluorescence intensity (a.u.)
17,ACCAAATGACATGACTCACTTAGATCCTAATAGGACATCCCGGAGTCACCTAGTGCAG,4400 fluorescence intensity (a.u.)
18,TACCGTCCCTCAACTTTATGTCGAGTCTATATGACATACCCGGAGTCACCTAGTGCAG,4220 fluorescence intensity (a.u.)
19,GCTACACTTAACGCTGTCCACAACTCCACATACGCGTTACCGGAGTCACCTAGTGCAG,3330 fluorescence intensity (a.u.)
20,GGGGAGAGGGAGGAGGAGGAGGAGAGTGGCTACTAGTACTCGGAGTCACCTAGTGCAG,3380 fluorescence intensity (a.u.)
21,ATCAAAATAGATTAAAGTTTAGTTTTAACGAAACTAGTTTCGGAGTCACCTAGTGCAG,3180 fluorescence intensity (a.u.)
22,GGATCAAATTGCCACATATGCGCCACGTTAATGCCACATCCGGAGTCACCTAGTGCAG,8660 fluorescence intensity (a.u.)
23,CGGCGGCTTCTTGTTGGTGACGCCGCACGGCATGGTTGATCGGAGTCACCTAGTGCAG,5370 fluorescence intensity (a.u.)
